About 10,000 (2.8%) of roughly 360,000 compounds were called active. Inconclusive results (about 4%) are left out. The full list was thinned out, with actives kept by preference. A number with no mark means an inactive call. Calls come from the whole dose curve; as a rule, active = well fitted inhibition curve with a large enough effect; inconclusive = small, poorly fitted or top-dose-only effect; inactive = flat fitted curve, though single readings scatter.
% is set by controls: 0 for no effect and ±100 for the full control effect; potency is the fitted concentration of half-maximal effect.

Sequence of Serine/threonine-protein kinase PLK1 (Homo sapiens) (P53350 whole entry, looked up, the tested form may be a part): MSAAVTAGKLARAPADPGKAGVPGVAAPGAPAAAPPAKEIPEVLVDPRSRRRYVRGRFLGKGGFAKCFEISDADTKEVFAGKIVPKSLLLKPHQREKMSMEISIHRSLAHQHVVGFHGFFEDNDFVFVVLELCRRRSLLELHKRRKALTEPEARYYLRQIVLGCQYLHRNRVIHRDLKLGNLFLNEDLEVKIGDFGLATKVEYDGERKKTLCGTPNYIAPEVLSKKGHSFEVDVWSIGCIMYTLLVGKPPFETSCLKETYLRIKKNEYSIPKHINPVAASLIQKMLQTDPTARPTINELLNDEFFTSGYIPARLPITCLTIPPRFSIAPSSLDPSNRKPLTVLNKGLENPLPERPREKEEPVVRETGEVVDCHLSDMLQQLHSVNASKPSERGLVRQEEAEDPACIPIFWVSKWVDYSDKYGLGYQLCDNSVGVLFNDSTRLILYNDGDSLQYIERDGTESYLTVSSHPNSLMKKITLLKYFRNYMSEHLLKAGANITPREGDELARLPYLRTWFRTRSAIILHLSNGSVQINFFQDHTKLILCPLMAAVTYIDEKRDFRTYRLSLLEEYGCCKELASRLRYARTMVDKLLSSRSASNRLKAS

The target of the experiment is Serine/threonine-protein kinase PLK1 (Homo sapiens) (UniProt P53350). Kind of experiment: qHTS for Inhibitors of PLK1-PDB (polo-like kinase 1 - polo-box domain): Primary Screen. For max response, negative = inhibition: series mostly up to about 57 µM. Note: nearly all actives have a fitted effect of over 65% in size. Particulars: Plk1 PBD binding of FITC phosphopeptide, fluorescence polarization. The source says:
The polo-like kinase 1 (Plk1) is a member of a conserved subfamily of serine / threonine protein kinases that plays a pivotal roles in cell proliferation. It has a C-terminal non-catalytic region called the polo-box domain (PBD) that plays a crucial role in the subcellular localization of the Plk1. […] Furthermore, depletion of the overexpressed Plk1 by RNAi efficiently induces apoptotic cell death in cancer and reduces tumor growth in mouse xenograft models. Thus, targeting Plk1 is an appealing strategy for anti-cancer therapy. Therefore, this project aimed to screen the Molecular Libraries Small Molecule Repository (MLSMR) using a novel approach to find inhibitors that target the Plk1 PBD instead of the conventional N-terminal catalytic domain. This project employed a fluorescence polarization (FP) assay using a FITC-conjugated phospho-9-mer (p-9-mer) peptide and purified human Plk1 PBD protein. The identified small molecule inhibitors of Plk1 PBD can then further be developed into useful tools for biomedical and clinical research that complements or replaces current relevant disease therapy. NIH Chemical Genomics Center [NCGC] NIH Molecular Libraries Probe Centers Network [MLPCN] MLPCN Grant: MH100728 Assay Submitter (PI): Kyung Lee, NCI
Four microliter of 25 nM FITC-p-9-mer + 60 nM Plk1 PBD in buffer solution (final concentrations 25 nM and 60 nM respectively) or 4 uL of 25 nM FITC-p-9-mer (final concentration 25 nM) in buffer will be dispensed into a 1,536 Greiner medium-binding black solid plate. Small molecules at final concentrations of 18 nM to 57 uM and positive control phospho-9-mer (sequence: Ac-PPLHSpTAI-NH2) at final concentrations 26 nM to 57 uM and phospho-13-mer (sequence: Ac-[…]pTAI-NH2) at final concentrations of 1 nM to 2.3 uM will be pin-transferred (23 nL) to the plate via a Kalypsys pin-tool robotics equipped with a 1,536-pin array. The reaction plate will be centrifuged for 1 min at 1000 rpm and incubated at room temperature for 10 min. The FITC fluorescence signals will be read using the PerkinElmer ViewLux plate reader at 480 / 20 nm excitation and 540 / 20 nm S and P polarization emission wavelengths. Reagent bottles will be kept submerged into 4 °C recirculating chiller bath and all liquid lines will be covered with aluminum foil to minimize degradation. Library plates will be screened starting from the lowest to the highest concentrations to minimize compound carryover. Vehicle only plates, with DMSO being pin-transferred instead of compound solutions, will be included regularly throughout the screen to record any systematic shifts in assay signal.
(Quantitative high-throughput screening tests each substance at several concentrations.)
Regarding `FC(F)(F)c1ccccc1Cc1c(-c2ccccc2)nc2c3ccccc3ccn12`, the max response, negative = inhibition is 5.06%.

Consider `CC1(C)CC(=O)C=C(c2ccccc2CO)C1=O`, for which the max response, negative = inhibition was -0.138%.

With `CCCCNC(=O)C[C@@H]1C[C@@]2(C(=O)OCC)CCC=C2N(Cc2ccco2)C1=O`, the max response, negative = inhibition is -10.8%.

As to `CCCCC(O)C1=C[N+](=O)CC=C1` (stereo not drawn), the max response, negative = inhibition is -14.2%.

For `C[C@@H](NC(=O)OC(C)(C)C)c1nnc(S(=O)(=O)Cc2ccccc2)o1`, the Potency was 13.4 µM (active).

For `O=C(Nc1ccc(Cl)c(C(F)(F)F)c1)C1Cc2c(-c3ccccc3Oc3ccccc3)ccnc2O1` (stereo not drawn), the max response, negative = inhibition is -6%.

`C#CCOc1ccc(/C=C2/C(=O)ON=C2C)cc1OCC`: the Potency is 2.12 µM (active).

As to `CCNC(=O)C1(C)CCCN1C(=O)c1ccc(N(C)C)cc1` (stereo not drawn), the max response, negative = inhibition is -10.7%.

With `COC(=O)c1ccc2nc(-c3ccccc3)c(Cc3ccc(OC)cc3C)n2c1`, the max response, negative = inhibition was -8.32%.

Regarding `N#Cc1cccc(NC(=O)c2cc(C3CCCCN3C(=O)CCc3ccccc3)on2)c1` (stereo not drawn), the max response, negative = inhibition was 4.56%.

As to `Cc1ccc(C(=O)c2c(NC(=O)c3ccccc3)sc(C)c2C)cc1`, the Potency is 11.9 µM (active).

In the case of `CCCNC(=O)C1(C)CCN(C(=O)c2cc(F)ccc2C)C1` (stereo not drawn), the max response, negative = inhibition is -7.98%.

Take `OC[C@@H]1CN(Cc2ccc(F)cc2)C[C@H](n2cnc3c(NC4CCCC4)ncnc32)O1`: the max response, negative = inhibition is -5.68%.

Regarding `CCCNC(=O)c1cc(C2CCCN(C(=O)c3ccc4c(c3)CCO4)C2)on1` (stereo not drawn), the max response, negative = inhibition was -6.48%.

Turning to `O=C(/C=C/NNC(=O)c1cccc(Br)c1)c1ccccc1`, the max response, negative = inhibition was -5.78%.

As to `CSc1ncccc1C(=O)N1CCCC(Nc2ccc(F)c(F)c2)C1` (stereo not drawn), the max response, negative = inhibition was -2.74%.

For `CCCNC(=O)c1cc2c(c(-c3cccc(-c4ccc(C#N)cc4)c3)n1)[C@@H](CCO)N(C(=O)CC)C2`, the max response, negative = inhibition is -12.5%.

In the case of `NC(Cc1ccc(F)cc1)c1csc(Nc2nncc3ccccc23)n1` (stereo not drawn), the max response, negative = inhibition is -1.72%.

Take `COc1ccc(-c2[nH]nc3c2C(c2ccncc2)C(C#N)=C(N)O3)cc1` (stereo not drawn): the max response, negative = inhibition was -28.1%.

In the case of `CN(C(=O)CN1CCN(c2cc(-c3ccc(OCc4ccccc4)cc3)ncn2)CC1)c1ccccc1`, the max response, negative = inhibition was 2.08%.

In the case of `Cc1cn(C2C=CC(CO)O2)c(=O)[nH]c1=O` (stereo not drawn), the Potency is 29.9 µM (active).

For `c1ccc(-n2nc3ccccc3n2)cc1`, the Potency was 29.9 µM (active).

As to `Cc1nc([N+](=O)[O-])nn1C12CC3CC(CC(Br)(C3)C1)C2`, the Potency was 4.74 µM (active).

For the compound `Cc1ccn(CC(=O)NC2CCCN(Cc3ccccc3F)C2)n1` (stereo not drawn), the max response, negative = inhibition was -1.67%.

Turning to `CC(=O)Nc1cc(-c2cccc(CO)c2)cn2c(-c3cccc(C(F)(F)F)c3)cnc12`, the max response, negative = inhibition is -14.2%.

As for `CCc1ccc(C2C(C#N)=C(N)N(N3CCOCC3)C3=C2C(=O)CC(C)(C)C3)s1` (stereo not drawn), the Potency was 26.7 µM (active).

As for `Cc1cccc(NC(=S)N2CCC(c3nc4ccccc4s3)CC2)c1`, the max response, negative = inhibition is -1.09%.

As for `CCOC(=O)N1CCN(C(=O)C2CC(c3ccc(F)cc3)=NO2)CC1` (stereo not drawn), the max response, negative = inhibition was -12.9%.

Turning to `Cc1ccc(S(=O)(=O)N[C@H](CO)C(C)C)cc1`, the max response, negative = inhibition was -4.56%.

On to `O[C@H]1C[C@H](c2ccc(Cl)cc2)N(Cc2cccs2)C[C@@H]1n1cc(C2CC2)nn1`, for which the max response, negative = inhibition was -4.6%.

`Cc1ccccc1-c1nc(NC(C)C)nc2cc(-c3ccccc3)sc12`: the max response, negative = inhibition was -6.2%.

With `Cc1ccc(-c2ccc(C3=CC(=O)CC(C)(C)C3=O)cc2)cc1`, the max response, negative = inhibition is -0.955%.

In the case of `COCOCCn1cc(CN2CCS(=O)(=O)N(Cc3ccc(-c4ccccc4)cc3)C(CC(C)C)C2=O)nn1` (stereo not drawn), the max response, negative = inhibition is -0.127%.

For `Cc1cc(C(=O)OCC(=O)Nc2nnc(C(C)C)s2)c2ccccc2n1`, the max response, negative = inhibition is -7.1%.

With `CCOC(=O)c1cc2cc(OC)ccc2n1C1CCN(C)CC1`, the max response, negative = inhibition is -4.75%.

For `COc1cccc(/C=C(/CC(=O)Nc2ccc(N3CCOCC3)cc2)c2nc3ccccc3s2)c1`, the max response, negative = inhibition is 8.02%.

As for `O=C(CCC1CCCN(C(=O)Cc2ccc(F)cc2)C1)N1CCN(c2ccccn2)CC1` (stereo not drawn), the max response, negative = inhibition is 2.42%.

For the compound `CCc1ccc(NC(=O)Cn2ncn3c(cc4ccccc43)c2=O)cc1`, the Potency was 15 µM (active).

Regarding `COc1ccc(NC(=O)Nc2ccc3c(c2)C(=O)N([C@H](C)CO)C[C@H](C)[C@@H](CN(C)C(=O)Nc2ccc4c(c2)OCO4)O3)cc1`, the Potency is 23.8 µM (active).

Take `Cc1cc(Br)ccc1NC(=O)CCCOc1cc(=O)n(C)c2ccccc12`: the max response, negative = inhibition is -7.55%.

Consider `COc1cc(C(=O)N2CCOC23CCN(Cc2ccccc2)CC3)cc(OC)c1OC`, for which the max response, negative = inhibition was 1.8%.

With `Cc1ccccc1S(=O)(=O)NC(=O)C1(C)CCN1C(=O)C1(c2ccccc2)CCCC1` (stereo not drawn), the max response, negative = inhibition is 2.57%.

As for `O=C(O)c1ccccc1/C=N/Nc1ccc(S(=O)(=O)Nc2ccc(Cl)cc2)cc1[N+](=O)[O-]`, the max response, negative = inhibition was -22.4%.

Source of the values: PubChem BioAssay AID720504 (National Center for Advancing Translational Sciences (NCATS), 2013).
